Compound activity: PubChem, several laboratories
This is a sample that favours compounds with a hit; in the whole collection about 2.7% have one here.
MsrA act: bovine MsrA enzyme activators, primary screen, biochemical, absorbance, HTS; 360,000 compounds, 0.3% hits; purified bovine MsrA, absorbance read-out; Methionine sulfoxide reductase A (Bos taurus); activation, % at 10.6 µM; in the data active = activation above about 7.5%;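 note: 0% = vehicle and 100% = reference activator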
rCAG RNA binder: binders of r(CAG) RNA repeats, primary screen, biochemical, fluorescence. AID 651821, 2012. r(CAG) RNA repeat, TO-PRO-1 dye displacement fluorescence. 370,000 compounds, 1.3% hits. inhibition, % at 3 µM;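 active = inhibition above the plate cutoff, the mean of all test compounds on that plate plus 3 SD, cut at about 35% in these data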;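 note: 0% = DMSO alone and 100% = 100 µM mitoxantrone as full dye displacement; higher means more dye released from RNA so lower well fluorescence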
NadD block: inhibitors of S. aureus NadD, primary screen, biochemical, colorimetric, uHTS. inhibition, % at 20 µM. purified NadD enzyme, colorimetric absorbance read-out. Nicotinate-nucleotide adenylyltransferase NadD (Staphylococcus aureus N315). 360,000 compounds, 0.78% hits; in the data active = inhibition above about 26%
MsrA inh: bovine MsrA enzyme inhibitors, primary screen, biochemical, absorbance, HTS; AID 651718, 2012; Methionine sulfoxide reductase A (Bos taurus); 360,000 compounds, 0.75% hits; purified bovine MsrA, absorbance read-out; inhibition, % at 15.5 µM; in the data active = inhibition above about 4.5%;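 note: 0% = vehicle wells with enzyme and 100% = reference inhibitor wells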
rCAG binder conf: small molecules binding CAG repeat RNA – biochemical, fluorescence, confirmation | shares compounds with rCAG RNA binder | r(CAG) RNA repeat, TO-PRO-1 dye displacement fluorescence | inhibition, % at 3 µM | 4,300 compounds, 70% hits | AID 652065, 2013;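 active = inhibition above a per-plate cutoff, the mean inhibition of sample wells plus 3 SD, cut at about 35% in these data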;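 note: loss of TO-PRO-1 fluorescence as compound displaces dye from 1x1 AA loop RNA; 0% = DMSO only wells and 100% = 100 µM mitoxantrone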
DNA CAG counter: displacement of TO-PRO-1 from CAG DNA duplex, counter-screen for rCAG RNA repeat binder project, biochemical, fluorescence, TO-PRO-1 dye, d(CAG) DNA oligo | shares compounds with rCAG RNA binder | d(CAG) DNA oligo TO-PRO-1 dye displacement | 4,300 compounds, 94% hits | inhibition, % at 3 µM;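 active = inhibition above its plate's cutoff, the mean test-well inhibition plus 3 SD, cut at about 4.8% in these data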;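 note: 0% = DNA dye mix with DMSO and 100% = 100 µM mitoxantrone; hits displace the dye from DNA and so lower well fluorescence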
dCAG dye DR: inhibitors of DNA CAG/GTC TO-PRO-1 complex, dose response, counter-screen for rCAG RNA repeat binder project, biochemical, fluorescence, TO-PRO-1 dye; shares compounds with rCAG RNA binder; DNA CAG/GTC duplex TO-PRO-1 dye displacement fluorescence; 250 compounds, 20% hits; IC50, µM; in the data active = IC50 below about 10 µM
The depositor's hits bear a star; i = inactive; · = not tested or not shown.

SMILES | MsrA act | rCAG RNA binder | NadD block | MsrA inh | rCAG binder conf | DNA CAG counter | others
COc1cccc(CN(C)C(=O)C2CCCN(C(=O)c3ccc(Cl)cc3)C2)c1 (stereo unspecified) | -2 | 0 | -1 | 0 | · | ·
O=C(N/N=C/c1cc(Br)c(Br)s1)c1ccncc1 | -5 | 1 | 1 | 2 | · | ·
CC(C)(C)c1ccc(OCCCC(=O)Nc2nnc(C3CC3)s2)cc1 | -7 | 2 | 3 | -1 | · | ·
CCOC(=O)C1=C(CC)Nc2ccccc2N/C1=N\S(=O)(=O)c1ccc2ccccc2c1 | -3 | 36* | -5 | 0 | 41* | 12*
CC(C)N=c1scc(-c2cccs2)n1/N=C/c1ccc(O)c(O)c1O | -1 | 46* | 31* | 1 | 56* | 31*
CSc1nnc(-c2cccn(Cc3ccccc3)c2=O)o1 | -7 | -1 | -1 | 2 | · | ·
Cc1ccccc1N/N=C/c1sc(=O)n(Cc2cccc(C(=O)O)c2)c1Cl | -7 | 69* | 5 | 3 | 78* | 40*
Cc1ccccc1CC(=O)Nc1nnc(-c2cccnc2)s1 | · | 1 | · | · | · | ·
C/C(=N\Nc1ccc(C(=O)O)cc1)c1ccc2c(c1)Nc1ccccc1S2 | -1 | 39* | 9 | 2 | 86* | 59*
CCN(CC)c1ccc(S(=O)(=O)N2CCOCC2)cc1NC(=O)CSC(=S)N1CCCC1 | 2 | -1 | 6 | 0 | · | ·
Cn1nc(C(=O)Nc2ccc3c(c2)OCCO3)cc1C(=O)O | -2 | · | 4 | · | · | ·
O=C(Nc1nc2ccccc2n1Cc1ccccc1)c1ccc(COc2ccccc2[N+](=O)[O-])o1 | -7 | -1 | 20 | 0 | · | ·
CCc1ccc(OCC(=O)Nc2ccc(S(=O)(=O)Nc3cc(C)on3)cc2)c(Br)c1 | -3 | 78* | 10 | 0 | 74* | 28* | dCAG dye DR=i
CCCCN1Cc2c(nc3cc(-c4ccco4)[nH]n3c2=O)C1=O | -3 | 66* | 2 | 1 | 9 | 2
Cc1nc2ccc(S(=O)(=O)NCC(=O)NCc3ccc(F)cc3)cc2s1 | · | 6 | · | · | · | ·
COc1ccccc1-n1c(SCC(=O)O)nc2c(sc(=S)n2-c2ccc(C)c(C)c2)c1=O | -4 | 48* | 2 | 2 | 72* | 33* | dCAG dye DR=>30
O=C(NC(c1ccc(Cl)cc1)c1cnccn1)C1CCN(CCCc2ccccc2)CC1 (stereo unspecified) | -7 | · | -6 | · | · | ·
Cc1noc(NS(=O)(=O)c2ccc(NC(=O)c3nn(-c4ccccc4)ccc3=O)cc2)c1C | -7 | 35* | -6 | 3 | 21 | 5.7*
O=C(NNS(=O)(=O)c1ccccc1[N+](=O)[O-])c1ccccc1Cl | -2 | 2 | 1 | 2 | · | ·
Cc1cc(OCC(=O)NC(Cc2ccc(Cl)cc2)C(=O)O)c2c(C)c(C)c(=O)oc2c1 (stereo unspecified) | -1 | 45* | 1 | 2 | 42* | 9.4*
CCOC(=O)C1=C(CC)Nc2ccccc2N/C1=N\S(=O)(=O)c1cc(Br)ccc1Br | -2 | 63* | 2 | 1 | 59* | 21*
